Results on 17 compounds are retold here after PubChem BioAssay.

Assay [1] has as its system XIP peptide (Xip251-270) binding. The experiment in a line: XIP fragment 251-270 binding compounds – biochemical, small-molecule microarray, fluorescence 635/667 nm, 0.1 µg/mL protein, primary screen (AID 1182). The following applies: fluorescent protein binding, 635 nm, higher = more signal, called active from +8 up or from −8 down.
The test system of a further assay is XIP peptide (Xip251-270). The assay can be described thus: compounds binding XIP fragment 251-270 – biochemical, small-molecule microarray, fluorescence 635/667 nm, 0.5 µg/mL protein, primary screen (AID 1183). To be noted: fluorescence 635 nm, higher = more signal.
A short description of assay [2]: blood-stage malaria parasite viability loss – strain 3D7, DAPI fluorescence, 100 nL, primary screen (AID 1184).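 Further: parasites grown inside human red blood cells in medium with human serum.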 To be noted: P. falciparum 3D7 growth, 3 d, higher = more signal.
For assay [3], the target named is Homeobox protein Hox-A13 (Mus musculus) (UniProt Q62424). The experiment in a line: disruptors of Hoxa13 oligonucleotide interaction – biochemical, fluorescence polarization, labeled oligonucleotide, primary screen (AID 1185). To be noted: Hoxa13:DNA binding, 15 min, higher = more signal, called active from +8 up or from −8 down.
A short description of assay [4]: blockers of DNA damage checkpoint Chk1 activation – imaging, HeLa, hydroxyurea, phospho-Chk1 antibody, percent positive cells, primary screen (AID 1186). To be noted: hydroxyurea-induced phospho-Chk1 immunofluorescence imaging, higher = more signal.
The nature of assay [5]: blockers of DNA damage checkpoint Chk1 activation – imaging, HeLa, hydroxyurea, phospho-Chk1 nuclear intensity, primary screen (AID 1187). To be noted: hydroxyurea-induced phospho-Chk1 immunofluorescence imaging, higher = more signal.

Structures are written as SMILES. Calls of active or inactive are those of the source. Unless noted, how the calls were made is not given here.

Homeobox protein Hox-A13 (Mus musculus), sequence (Q62424 whole entry, looked up): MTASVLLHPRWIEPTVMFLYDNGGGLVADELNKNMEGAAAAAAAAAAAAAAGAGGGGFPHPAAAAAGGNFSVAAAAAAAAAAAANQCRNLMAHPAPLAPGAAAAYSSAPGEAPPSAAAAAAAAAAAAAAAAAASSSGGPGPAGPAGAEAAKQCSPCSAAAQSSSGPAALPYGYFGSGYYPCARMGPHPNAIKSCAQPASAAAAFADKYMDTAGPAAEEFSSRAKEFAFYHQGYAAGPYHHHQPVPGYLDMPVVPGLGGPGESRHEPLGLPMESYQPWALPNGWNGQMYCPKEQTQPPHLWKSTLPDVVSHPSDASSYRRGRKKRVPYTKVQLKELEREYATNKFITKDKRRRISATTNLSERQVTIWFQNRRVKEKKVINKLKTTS

As to `NC(=O)[C@@]1(CCS(=O)(=O)c2ccccc2)COC(c2ccc(OCCCO)cc2)=N1`, the composite z-score was -0.377 (inactive) in assay [1] and -0.395 in the assay with XIP peptide (Xip251-270). Also, the z-score in assay [2] is 0.605; in assay [3], -4.75 (inactive); in assay [4], -0.511 (inactive); in assay [5], -1.12 (inactive).

For the compound `COC(=O)[C@@]1(Cc2ccccc2)[C@H]2c3cc(C(=O)N4CCCC4)n(Cc4ccc(C(F)(F)F)nc4)c3C[C@H]2CN1C(=O)c1ccccc1`, the composite z-score in assay [1] was -0.0699 (inactive); in the assay on XIP peptide (Xip251-270) it was 0.723. Further, the z-score in assay [2] is -1.11; in assay [3], -3.13 (inactive); in assay [4] it was -0.0659 (inactive); in assay [5] it was 0.114 (inactive).

Take `CN(C)CCCC[C@@H]1NC(=O)[C@@H]2C[C@H](C(=O)NCCCCCCNC(=O)CS)[C@H](c3cccc(OCCO)c3)N2C1=O`: the composite z-score was 0.602 (inactive) in assay [1] and 0.667 with XIP peptide (Xip251-270). In addition, the z-score is -0.391 in assay [2], -2.01 (inactive) in assay [3], 0.134 (inactive) in assay [4] and -0.332 (inactive) in assay [5].

Turning to `C#CCN=C(N)N`, the results for the composite z-score (in assay [1]; in the assay with XIP peptide (Xip251-270)) were 0.189 (inactive) and 0.391, respectively. Moreover, the z-score in assay [2] is -0.624; in assay [3] it was -0.327 (inactive); in assay [4], -0.351 (inactive); in assay [5] it was -0.447 (inactive).

For `CC(=O)c1ccc(C(O)C2C=CC3C(=O)NC(=O)C3N2Nc2ccc(Cl)cc2Cl)cc1` (configuration not stated), the composite z-score in assay [1] was 0.187 (inactive); in the assay on XIP peptide (Xip251-270), 0.02. The z-score is -0.677 in assay [2], -5.84 (inactive) in assay [3], 0.173 (inactive) in assay [4] and 0.588 (inactive) in assay [5].

Turning to `COC(=O)[C@@]1(Cc2ccc(F)cc2)[C@H]2c3cc(C(=O)N(C)C)n(CCN4CCOCC4)c3C[C@H]2CN1C(=O)c1ccccc1`, the composite z-score in assay [1] was 0.673 (inactive); with XIP peptide (Xip251-270), 0.811. Besides, the z-score in assay [2] was -1.45; in assay [3], -6.83 (inactive); in assay [4], -0.366 (inactive); in assay [5], -0.245 (inactive).

For the compound `COC(=O)[C@@]1(Cc2ccccc2CN=[N+]=[N-])COC(c2ccc(OCCCO)cc2)=N1`, the composite z-score in assay [1] was 1.31 (inactive); with XIP peptide (Xip251-270), 0.871. For the same compound, the z-score in assay [2] was -1.3; in assay [3] it was -4.77 (inactive); in assay [4] it was -0.184 (inactive); in assay [5], 0.0494 (inactive).

As for `CC1CC/C=C\[C@H]2OC34C=CCN(c5ccc(Cl)cc5)C(=O)[C@H]3N(CCCO)C(=O)[C@]4(C)C2C(=O)O1` (some centres not stated), the composite z-score in assay [1] was 0.412 (inactive); with XIP peptide (Xip251-270), 0.861. The z-score in assay [2] was 0.4; in assay [3], -4.75 (inactive); in assay [4], -0.226 (inactive); in assay [5], 0.117 (inactive).

As for `Cc1ccccc1C(O)C1C=CC2C(=O)N(c3ccccc3)C(=O)C2N1Nc1ccccc1F` (configuration not stated), the results for the composite z-score (in assay [1]; in the assay on XIP peptide (Xip251-270)) were 1.5 (inactive) and 0.646, respectively. In addition, the z-score in assay [2] is 0.907; in assay [3], -2.9 (inactive); in assay [4], 1.27 (inactive); in assay [5], 1.11 (inactive).

With `[N-]=[N+]=Nc1ccccc1[C@@H]1OC(c2ccc(OCCCO)cc2)=N[C@]1(Cc1ccccc1)C(N)=O`, the values for the composite z-score (in assay [1]; in the assay with XIP peptide (Xip251-270)) were 0.0123 (inactive) and 0.0246, respectively. Besides, the z-score is -2.06 in assay [2], -5.43 (inactive) in assay [3], -0.707 (inactive) in assay [4] and -0.543 (inactive) in assay [5].

For the compound `COc1ccccc1CN1C(=O)c2ccccc2[C@@H](C(=O)NCCCN(C)C)[C@@H]1c1ccc(CO)cc1`, the composite z-score was -0.0888 (inactive) in assay [1] and 0.66 in the assay on XIP peptide (Xip251-270). The z-score in assay [2] was -2.34; in assay [3], 3.27 (inactive); in assay [4], -0.343 (inactive); in assay [5], -0.136 (inactive).

Regarding `C=CCOC(=O)[C@H]1[C@@H]2C(=O)O[C@@H](c3ccccc3)[C@@H](c3ccccc3)N2[C@@H](c2ccc(OCCOC(=O)[C@@H]3C[C@@H]4C(=O)N[C@@H](Cc5ccccc5)C(=O)N4[C@@H]3c3ccc(O)cc3)cc2)[C@]12C(=O)Nc1ccccc12`, the composite z-score in assay [1] is 0.819 (inactive); in the assay on XIP peptide (Xip251-270), 0.743. For the same compound, the z-score in assay [2] was -1.83; in assay [3] it was 1.86 (inactive); in assay [4], -0.287 (inactive); in assay [5] it was -0.584 (inactive).

On to `O=C1NC(=O)C2C1C=CC(C(O)c1cccc(O)c1)N2Nc1ccc(Cl)cc1Cl` (configuration not stated), for which the composite z-score is -0.186 (inactive) in assay [1] and 0.199 in the assay on XIP peptide (Xip251-270). Moreover, the z-score in assay [2] was -0.0722; in assay [3] it was -5.1 (inactive); in assay [4] it was 0.684 (inactive); in assay [5], 0.194 (inactive).

Take `COCCOC(=O)N1C(=O)[C@@]2(c3cc(C#CCCO)ccc31)[C@H](c1ccc(O)cc1)N1[C@H](c3ccccc3)[C@H](c3ccccc3)OC(=O)[C@H]1[C@@H]2C(=O)N1CCc2cc(OC)c(OC)cc2C1`: the composite z-score in assay [1] is 0.0404 (inactive); in the assay on XIP peptide (Xip251-270), 0.786. For the same compound, the z-score is -0.0976 in assay [2], -1.97 (inactive) in assay [3], -0.0202 (inactive) in assay [4] and 0.0613 (inactive) in assay [5].

As to `CC(=O)n1cc(C(O)C2C=CC3C(=O)N(c4ccccc4)C(=O)C3N2Nc2ccccc2F)c2ccccc21` (configuration not stated), the values for the composite z-score (in assay [1]; in the assay with XIP peptide (Xip251-270)) were 0.0433 (inactive) and 0.752, respectively. The z-score in assay [2] was -0.153; in assay [3], -4.01 (inactive); in assay [4], -0.0566 (inactive); in assay [5], 0.153 (inactive).

Regarding `COCCOC(=O)N1C(=O)[C@@]2(c3cc(C#CCC(C(=O)OC)C(=O)OC)ccc31)[C@H](C(=O)N1CCc3cc(OC)c(OC)cc3C1)[C@H]1C(=O)O[C@H](c3ccccc3)[C@H](c3ccccc3)N1[C@@H]2c1ccc(O)cc1`, the values for the composite z-score (in assay [1]; with XIP peptide (Xip251-270)) were 0.596 (inactive) and 0.676, respectively. The z-score was -2.02 in assay [2], -1.46 (inactive) in assay [3], 0.182 (inactive) in assay [4] and 0.424 (inactive) in assay [5].

`COCC(=C=CC[C@@H](O)c1cccc(OCCO)c1)C[C@@H](O)COCc1ccccc1`: the composite z-score in assay [1] is 0.0062 (inactive); in the assay with XIP peptide (Xip251-270), 0.0674. The z-score was -1.71 in assay [2], -3.67 (inactive) in assay [3], -0.789 (inactive) in assay [4] and -0.407 (inactive) in assay [5].
